# Rows were chosen to be rich in hits. Some 8.1% of all compounds tested hit in one or more screens of this group.
# KB-3-1 tox = qHTS assay for MDR1-selective chemotherapeutics: Primary screen using the parental adenocarcinoma cell KB-3-1; KB-3-1 viability, CellTiter-Glo ATP luminescence, 72 h; Potency, µM (doses to about 46.1 µM), actives largely listed as cytotoxic; hit rate 1.4% among 400,000; AID 1347075, 2019; note: % is set by controls: 0 for no effect and ±100 for the full control effect; nearly all actives have a fitted effect of over 60% in size
#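 KB-3-1 cells, DMEM (no phenol red) + 10% FBS; compound by pin transfer, 72 h, 37 °C. Readout: CellTiter-Glo luminescence after 10 min. Data normalized, curve-fitted.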
# MCF10A rereplic = A quantitative high throughput screen for small molecules that induce DNA re-replication in MCF 10a normal breast cells. MCF 10A DNA re-replication, Hoechst nuclear intensity, 48 h. AID 624296, 2012. hit rate 2.9% among 350,000. Potency, µM (highest dose often 46.1 µM), for the others: at the top dose activity, positive = re-replication, hits mostly activators; note: % of control where 0% means no effect; nearly all actives have a fitted effect of over 50% in size
# ELG1 repair inh = qHTS screen for small molecules that inhibit ELG1-dependent DNA repair in human embryonic kidney (HEK293T) cells expressing luciferase-tagged ELG1; HEK293T ELG1-luciferase reporter, luminescence, 16 h; DNA damage induced by 5-fluorouridine; Potency, µM (doses to about 46.1 µM), without a hit: at the highest dose activity change, negative = inhibition, actives largely listed as inhibitors; hit rate 2.3% among 330,000; AID 504467, 2011; note: % is set by controls: 0 for no effect and ±100 for the full control effect; nearly all actives have a fitted effect of over 55% in size
#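 Luminescence from the luciferase reporter, measured 30 min after ONE-Glo reagent at room temperature, was the read-out. Beforehand, 2,000 cells per well were exposed for 16 hr at 37 °C to 5-fluorouridine together with compound or vehicle.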
# KB-V1 MDR tox = qHTS assay for MDR1-selective chemotherapeutics: Primary screen using the drug-selected MDR subline cells KB-V1; KB-V1 MDR cells viability, CellTiter-Glo, 72 h; Potency, µM (titrated, usually from 46.1 µM), hits mostly cytotoxic; hit rate 3.4% among 400,000; note: % is set by controls: 0 for no effect and ±100 for the full control effect; nearly all actives have a fitted effect of over 60% in size
#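 Readout: CellTiter-Glo luminescence, 10 min after addition. Cells: KB-V1 MDR subline, 72 h at 37 degrees C with compound. Analysis: corrected, normalized data fitted to concentration-effect curves.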
# SW480 rereplic = A quantitative high throughput screen for small molecules that induce DNA re-replication in SW480 colon adenocarcinoma cells; SW480 DNA re-replication, Hoechst DNA content imaging, 48 h; Potency, µM (series often up to 46.1 µM), for inactives: top-dose re-replication activation, actives largely listed as activators; hit rate 1.8% among 340,000; note: % of control where 0% means no effect; nearly all actives have a fitted effect of over 55% in size
#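 DNA re-replication was detected as more nuclei of elevated Hoechst intensity after 48 hr exposure to compound (23 nL pinned per well of 250 cells).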
# An asterisk follows results filed as active; i = inactive; ? = inconclusive; nt = no result given; ! = not confirmed by another sample. Calls come from the whole dose curve; as a rule, active = well fitted curve in the direction sought with a large enough effect; inconclusive = small, poorly fitted or top-dose-only effect, or another doubt; inactive = no such curve, though single readings can be large; an effect the other way counts as inactive or inconclusive. Potency is the fitted concentration of half-maximal effect.
SMILES,KB-3-1 tox,MCF10A rereplic,ELG1 repair inh,KB-V1 MDR tox,SW480 rereplic
Cc1ccccc1Cn1c2ccccc2c2cnn(CC(=O)NC3CCCCCC3)c(=O)c21,i,nt,nt,i,nt
COc1ccc(S(=O)(=O)Nc2ccccc2N2CCOCC2)cc1OC,i,-5.2%,-2.4%,23.1µM*,-5.9%
CN=C1S/C(=C\c2cccn2-c2cccc(Br)c2)C(=O)N1C,?,-0.3%,nt,?,-0.3%
CN(c1ccccc1)S(=O)(=O)c1ccc(C(=O)NNC(=O)c2ccccc2)cc1,i,-0.8%,15.4%,i,-45.7%
Cc1c(C(=O)N2CCN(C/C=C/c3ccccc3)CC2)oc2c(F)cccc12,i,11.2%,-13.7%,16.4µM*,-4.4%
Cc1ccc(CN2C(=O)C3(SCC(=O)N3c3ccc(C)c(C)c3)c3ccccc32)cc1 (centres undefined),20.6µM*,nt,nt,18.4µM*,nt
CCOC(=O)c1c(S(=O)(=O)N2CCC(C(=O)Nc3ccc(C)c(Cl)c3)CC2)c(C)n(C)c1C,i,nt,nt,i,nt
Cc1nc2c3cc(Cl)ccc3n(CCN3CCCCC3)c2s1,i,18.4µM*,-9.9%,i,14.6µM*
O=C(COc1cccc(Cl)c1)Nc1nc(-c2ccc(S(=O)(=O)N3CCOCC3)cc2)cs1,i,?,23.1µM*,?,1.4%
CCN(CC)S(=O)(=O)c1ccc(Cl)c(NC(=O)COC(=O)c2c(C)noc2C)c1,i,5.4%,18.4µM*,?,3.3%
NCCC1CN(C(=O)OCc2ccccc2)c2ccccc21 (centres undefined),i,-7.0%,nt,i,10.3µM*
CC(C)CC(C)NNC(=O)c1cc2ccccc2[nH]1 (centres undefined),i,1.3%,?,i,-10.4%
Cc1[nH]c(C)c(S(=O)(=O)Nc2ccc(F)cc2Cl)c1C(=O)N1CCCC1,i,2.6%,?,?,-5.8%
CCn1c(SCC(=O)NC2CCCCC2)nnc1-c1ccccc1F,i,-9.3%,-6.1%,i,0.9%
CCOc1ccc(N(C(=O)CNC(=O)c2ccco2)C(C(=O)NCC2CCCO2)c2ccccc2)cc1 (centres undefined),i,1.5%,14.7%,i,-3.3%
Cc1cc(C(F)F)n2nc(C(=O)Nc3sc4c(c3C(N)=O)CCC4)nc2n1,i,-2.3%,?,i,1.0%
Cc1cc(C)cc(NC(=O)N2CCC(N3CCN(Cc4ccccc4)C(=O)C3=O)CC2)c1,i,nt,nt,i,nt
CCCOP(=O)(c1ccc(N(C)C)cc1)C(Nc1ccccc1)c1ccc(C)cc1 (centres undefined),i,?,?,20.6µM*,8.7%
COC(=O)c1cccc(NC(=S)N2CCN(c3ccccc3F)CC2)c1,i,-5.1%,8.3%,i,4.5%
CC[C@H]1C(Nc2ccccc2)C[C@@H]2CCN3C(=O)CC[C@H]1[C@H]23 (some centres undefined),i,-27.7%,nt,i,?
CCCCNC(=O)N1CCc2ccccc2C1,i,2.1%,?,i,23.1µM*
COc1ccc(N2CCN(C(=O)c3c(-c4ccccc4)noc3C)CC2)cc1,i,-2.0%,?,i,-2.0%
O=c1[nH]nc(Cc2ccc(-c3ccc(Cl)cc3)o2)c2ccccc12,i,8.2µM*,-14.0%,i,?
COc1ccc(-c2nn(C)c(=O)c3ccccc23)cc1NC(=O)Cn1nc(C)c2ccccc2c1=O,i,16.2%,-10.9%,20.6µM*,28.5%
CCCn1nc(C(=O)NC2CCCCCC2)c2ccccc2c1=O,i,7.9%,-24.0%,5.8µM*,-0.2%
SMILES,KB-3-1 tox,MCF10A rereplic,ELG1 repair inh,KB-V1 MDR tox,SW480 rereplic
CCn1cc(C(=O)NC(C)C23CC4CC(CC(C4)C2)C3)cn1 (centres undefined),i,1.1%,9.6%,?,-1.5%
CC(=O)Oc1ccccc1N(C(C)=O)S(=O)(=O)c1ccc2ccccc2c1,i,-5.0%,-0.1%,i,-2.9%
CC(=O)c1sc(N/N=C\c2ccc(N(C)C)cc2)nc1C,i,16.4µM*,?,i,?
Cc1ccc(C(=O)N2CCN(c3ccccc3)CC2)cc1S(=O)(=O)N1CCCC1,i,22.1%,16.4µM*,i,?
N#CC1c2ccccc2-c2ccccc2N1C(=O)c1ccccc1 (centres undefined),?,nt,nt,14.6µM*,nt
Nc1nc(N)c2sc3nc4c(cc3c2n1)CCC4,i,0.4%,?,20.6µM*,-0.2%
COc1ccc(C(CCN2CCCCC2)c2c(OC)cc(OC)c3c(-c4ccccc4)cc(=O)oc23)cc1 (centres undefined),?,?,-5.2%,i,1.64µM*
CSc1ccc(CCNC(=O)C2CCCN(c3ncnc4c3nc3n4CCCCC3)C2)cc1 (centres undefined),?,16.3%,8.2µM*,i,?
COC(=O)[C@@]12C[C@@H](CC(=O)NCc3ccc(C)o3)C(=O)N(Cc3ccccc3)C1=CCC(C)(C)C2,i,nt,nt,18.4µM*,nt
Cc1cc2ccc(C)c(C)c2nc1SCC(=O)c1cccs1,?,?,7.3%,14.6µM*,15.9%
Fc1ccccc1Nc1nc2c(s1)CCc1ccccc1-2,nt,?,?,nt,1.8%
Cc1ccc(S(=O)(=O)N/N=C\c2ccccc2OCc2ccccc2)cc1,i,-1.8%,-3.8%,?,-4.6%
Cc1ccc(OCC(=O)N(c2ccccn2)C2CCCCC2)c(C)c1,i,5.1%,10.4%,18.4µM*,-114.6%
Oc1cccc(C=NNc2ccccn2)c1,i,1.8%,nt,?,-0.2%
O=C(CCl)N1N=C(c2ccco2)CC1c1ccco1 (centres undefined),?,?,?,?,20.6µM*
O=C(NCCNS(=O)(=O)c1ccccc1Cl)c1cc(OCC(F)(F)F)ccc1OCC(F)(F)F,i,15.1%,14.6µM*,?,-3.3%
Cc1cc(=O)n(C)c(=O)n1CCCCCCOc1cccc([N+](=O)[O-])c1,?,-72.4%,?,7.31µM*,-119.0%
CCc1ccc(-c2nc(CN3CCCC(C(=O)NCCc4ccc(OC)c(OC)c4)C3)c(C)o2)cc1 (centres undefined),23.1µM*,?,?,2.31µM*,22.3%
N#Cc1ccc(NC(=O)CN2CCN(c3ccccn3)CC2)cc1,i,-5.5%,-18.4%,i,-0.5%
